The source of these data is PubChem BioAssay (NCATS).

Structures are written as SMILES. Records with an inconclusive call do not appear. Active and inactive are the calls of the source. Calls come from the whole dose curve; as a rule, active = well fitted curve in the direction sought with a large enough effect; inconclusive = small, poorly fitted or top-dose-only effect, or another doubt; inactive = no such curve, though single readings can be large; an effect the other way counts as inactive or inconclusive.
Potency is the fitted concentration of half-maximal effect.

The nature of one experiment: NS1 protein of Zika virus - qHTS assay to identify small molecule inhibitors in human HEK 293 cells (AID 1347053).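 For activity change, negative = inhibition: plate controls were infected untreated cells for no effect and uninfected cells for full effect.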 Note: nearly all actives have a fitted effect of over 55% in size. The settings on record: HEK293 ZIKV MR766 infection, NS1 TR-FRET, 24 h; series mostly up to 46.1 µM; activity change, negative = inhibition: at the top concentration. In outline: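 Inhibition of NS1 expression was scored in HEK 293 cells given compound 1 h ahead of MR766 virus (MOI = 0.5). Following 24 h at 37 C, two anti-NS1 antibodies generated a TR-FRET signal, scaled between uninfected and infected controls.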
As for `CN(C)CCN1C(=O)c2cccc3cc(N)cc(c23)C1=O`, the “activity change, negative = inhibition” value is 31.1% (inactive).

Turning to `COC1=C(OC)C(=O)C(CC=C(C)CCC=C(C)CCC=C(C)CCC=C(C)CCC=C(C)CCC=C(C)CCC=C(C)CCC=C(C)CCC=C(C)CCC=C(C)C)=C(C)C1=O`, the “activity change, negative = inhibition” value is 4.54% (inactive).

As to `Cc1ccc([N+](=O)[O-])cc1S(=O)(=O)N(C)N=Cc1cnc2ccc(Br)cn12`, the Potency was 0.118 µM (active).

For the compound `CCc1cnn2c(NCc3ccc[n+]([O-])c3)cc(N3CCCC[C@@H]3CCO)nc12`, the Potency is 0.148 µM (active).

Consider `COc1cc(C(C)C)c(Oc2cnc(NC(CO)CO)nc2N)cc1I`, for which the “activity change, negative = inhibition” value was 11.4% (inactive).

As for `Nc1nc2c(c(=O)[nH]1)N(C=O)[C@H](CNc1ccc(C(=O)N[C@@H](CCC(=O)O)C(=O)O)cc1)CN2`, the “activity change, negative = inhibition” value was 4.89% (inactive).

Regarding `CC(C)c1cc(C(C)C)c(CC(=O)NS(=O)(=O)Oc2c(C(C)C)cccc2C(C)C)c(C(C)C)c1`, the “activity change, negative = inhibition” value was 4.64% (inactive).

For `C[C@@H]1CC[C@@]2(OC1)OC1CC3C4CC=C5CC(O)CCC5(C)C4CCC3(C)C1[C@@H]2C` (some centres not stated), the “activity change, negative = inhibition” value is -9.24% (inactive).

Regarding `Cn1cnc(=N)c2[nH]cnc21`, the “activity change, negative = inhibition” value was 5.19% (inactive).

As for `Cn1cc(-c2cnn3c(N)c(Br)c([C@H]4CCCNC4)nc23)cn1`, the Potency was 0.833 µM (active).

In the case of `CC(C)n1cnc2c(NCCc3ccc(O)cc3)nc(-c3csc4ccccc34)nc21`, the Potency is 26.4 µM (active).

For the compound `COc1cc(C[C@@H](CO)[C@H](CO)Cc2ccc(O)c(OC)c2)ccc1O`, the “activity change, negative = inhibition” value was -3.97% (inactive).

As to `Cc1ccc(-n2[nH]c(C)c(N=Nc3cccc(-c4cccc(C(=O)O)c4)c3O)c2=O)cc1C`, the “activity change, negative = inhibition” value was 17.3% (inactive).

Take `c1cncc(CN2CCC(n3ncc4c(N5CCOCC5)nc(-c5ccc6[nH]ccc6c5)nc43)CC2)c1`: the Potency is 14.8 µM (active).

With `C=CCNc1c(O)cc2c(O)c1C[C@@H](C)C[C@H](OC)[C@@H](O)[C@@H](C)C=C(C)[C@H](OC(N)=O)[C@@H](OC)C=CC=C(C)C(=O)N2`, the “activity change, negative = inhibition” value was 4.53% (inactive).

Take `COc1cc2c(Nc3ccc(Cl)c(Cl)c3F)ncnc2cc1OCC1C[C@@H]2CN(C)C[C@H]2C1`: the “activity change, negative = inhibition” value was 2.74% (inactive).

Take `CCCCCCCCc1ccc(CCC(N)(CO)CO)cc1`: the Potency is 9.35 µM (active).

Take `COC(=O)[C@H](CCCN=C(N)N)NS(=O)(=O)c1ccc(C)cc1`: the “activity change, negative = inhibition” value was 3.35% (inactive).

`c1ccc2c(Oc3nc(Nc4ccc(N5CCOCC5)cc4)c4ncn(C5CCCCC5)c4n3)cccc2c1`: the “activity change, negative = inhibition” value is -27.1% (inactive).

As for `C=CC(=O)Nc1ccc2ncnc(Nc3ccc(OCc4cccc(F)c4)c(Cl)c3)c2c1`, the Potency was 10.5 µM (active).

Consider `O=C1CSC(=O)N1C(CCc1ccncc1)COc1ccc(-c2cccc([N+](=O)[O-])c2)cc1` (configuration not stated), for which the “activity change, negative = inhibition” value is -4.9% (inactive).

Turning to `Cc1ncc(-c2ccnc(Nc3ccc(S(C)(=O)=O)cc3)n2)n1C(C)C`, the Potency is 4.69 µM (active).

As to `Cn1cc(-c2ccc3ncc(Cc4ccc5ncccc5c4)n3n2)cn1`, the “activity change, negative = inhibition” value was -13.3% (inactive).

With `C=CC1=C(C(=O)O)N2C(=O)[C@@H](NC(=O)C(=NO)c3csc(N)n3)[C@H]2SC1`, the “activity change, negative = inhibition” value was 1.65% (inactive).

Take `COc1ccc(Nc2nccc(NCCO)n2)cc1`: the “activity change, negative = inhibition” value is -5.97% (inactive).

On to `C[C@@H]1C(=O)O[C@H]2CC34[C@H]5C[C@@H](C(C)(C)C)C36[C@H](OC(=O)[C@@H]6O)O[C@@]4(C(=O)O5)[C@]21O` (some centres not stated), for which the “activity change, negative = inhibition” value was 2.01% (inactive).

For the compound `CC(=O)SCC(Cc1ccccc1)C(=O)NCC(=O)OCc1ccccc1` (configuration not stated), the “activity change, negative = inhibition” value is -5.26% (inactive).

For `CCC(C=C[C@@H]1OC(=O)C=C[C@H]1C)=C[C@H](C)CC=CC(C)=C[C@@H](C)C(=O)[C@@H](C)[C@H](O)[C@@H](C)CC(C)=CC(=O)O`, the Potency is 0.124 µM (active).

In the case of `C#Cc1cccc(Nc2ncnc3cc(OCCOC)c(OCCO)cc23)c1`, the “activity change, negative = inhibition” value is 2.5% (inactive).

Turning to `CCS(=O)(=O)Nc1ccc2[nH]c(O)c(C(=Nc3ccc(CN4CCCCC4)cc3)c3ccccc3)c2c1`, the Potency was 18.7 µM (active).

With `COc1ccc(C[C@@H](C)[C@@H](C)Cc2ccc(OC)c(OC)c2)cc1OC`, the Potency is 0.833 µM (active).

With `Cc1nc(NC(=O)N2CCC[C@@H]2C(N)=O)sc1-c1ccnc(C(C)(C)C(F)(F)F)c1`, the “activity change, negative = inhibition” value was -14.1% (inactive).

`c1coc(CNc2ncnc3nc[nH]c23)c1`: the “activity change, negative = inhibition” value is 4.43% (inactive).

As to `CC(C=CC=C(C)C=CC1=C(C)CCCC1(C)C)=CC=CC=C(C)C=CC=C(C)C=CC1=C(C)CCCC1(C)C`, the “activity change, negative = inhibition” value is 1.51% (inactive).

As to `CC(C)[C@H](CO)Nc1nc(Nc2cccc(Cl)c2)c2ncn(C(C)C)c2n1`, the Potency was 23.5 µM (active).

In the case of `N#CC(=C(O)c1ccc(Cl)cc1Cl)c1nc2cc(Cl)ccc2c(=O)[nH]1`, the “activity change, negative = inhibition” value was 3.18% (inactive).

For the compound `CC[C@H](CC[C@@H](C)[C@H]1CC[C@H]2[C@@H]3CC=C4C[C@@H](O)CC[C@]4(C)[C@@H]3CC[C@]12C)C(C)C`, the “activity change, negative = inhibition” value is 1.56% (inactive).

As for `NC(=O)Nc1sc(-c2ccc(F)cc2)cc1C(N)=O`, the “activity change, negative = inhibition” value was -14.6% (inactive).

With `COc1cc(OC)cc(-c2ccc3ncc4ccc(=O)n(-c5ccc(N6CCNCC6)c(C(F)(F)F)c5)c4c3c2)c1`, the Potency was 11.8 µM (active).

The next experiment in a line: qHTS of pediatric cancer cell lines to identify multiple opportunities for drug repurposing: Primary screen for TC32 cells (AID 1347089). For activity change, negative = cytotoxic: % is set by controls: 0 for no effect and ±100 for the full control effect. Note: nearly all actives have a fitted effect of over 60% in size. The settings on record: TC32 Ewing sarcoma viability, CellTiter-Glo luminescence, 48 h; series mostly up to 45.8 µM; activity change, negative = cytotoxic: at the top concentration. In outline: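 TC32 cells, 500-1,000/well in growth medium, compound-treated 48 h at 37 °C; viability from CellTiter-Glo luminescence. Primary screen: MIPE 11-point (0.78 nM–46 µM final), NPC 8-point (0.59 nM–46 µM final); confirmatory at 11-point dilutions.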
Regarding `COc1cc(C(C)C)c(Oc2cnc(NC(CO)CO)nc2N)cc1I`, the “activity change, negative = cytotoxic” value is 9.21% (inactive).

As to `CC(C)c1cc(C(C)C)c(CC(=O)NS(=O)(=O)Oc2c(C(C)C)cccc2C(C)C)c(C(C)C)c1`, the “activity change, negative = cytotoxic” value is 7.77% (inactive).

`C=CCNc1c(O)cc2c(O)c1C[C@@H](C)C[C@H](OC)[C@@H](O)[C@@H](C)C=C(C)[C@H](OC(N)=O)[C@@H](OC)C=CC=C(C)C(=O)N2`: the Potency was 1.65 µM (active).
